Results on 37 compounds are retold here after PubChem BioAssay AID1347414 (National Center for Advancing Translational Sciences (NCATS), 2020).

Records with an inconclusive call do not appear. Where a call stands in place of a potency, no number is given. Calls of active or inactive are those of the source. Calls follow the shape of the dose curve; as a rule, active = well fitted inhibition curve with a large enough effect; inconclusive = small, poorly fitted or top-dose-only effect; inactive = no such curve, though single readings can be large or run the other way.
Potency is read from the fitted curve at half-maximal effect.

The nature of this experiment: qHTS to identify inhibitors of the type 1 interferon - major histocompatibility complex class I in skeletal muscle: Secondary screen by immunofluorescence. Also: nearly all actives have a fitted effect of over 70% in size. The note with it: C25cl48 myoblasts, IFN-b induced HLA-ABC immunofluorescence, 24 h, Viability; series mostly up to 49.8 µM. The procedure, abridged:
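Immortalized human myoblasts C25cl48 were stimulated with 4.0 ng/ml IFN-beta and exposed to an 11-point 1:3 compound titration, top 50 uM, for 24 h at 37 C. They were then fixed and immunostained for HLA-ABC, and quantified by laser scanning cytometry.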
For `CC(C)c1cc(C(=O)N2Cc3ccc(CN4CCN(C)CC4)cc3C2)c(O)cc1O`, the Potency entry was “inactive”. The value for `CC(=O)OCC(=O)[C@@]12OC(C)(C)O[C@@H]1C[C@H]1[C@@H]3C[C@H](F)C4=CC(=O)C=C[C@]4(C)[C@@]3(F)[C@@H](O)C[C@@]12C` was “inactive”. In the case of `COc1cccc(-c2cc(F)ccc2[C@H]2Cc3nc(N)nc(C)c3C(=O)N2)n1`, the Potency result was “inactive”. For the compound `OC1CCC(Oc2cccc3cnc(Nc4ccc5nc[nH]c5c4)nc23)CC1` (configuration not stated), the Potency result was “inactive”. As for `C=C1C(=O)O[C@@H]2[C@H]3O[C@]3(C)CC/C=C(\C)CC[C@@H]12`, the Potency was 11.5 µM (active).

Turning to `CC(C)c1cc(CNc2nc(Nc3cc(C4CC4)[nH]n3)cc(N3CCN(C)CC3)n2)on1`, the Potency entry was “inactive”.

For `CC(=O)Nc1ccc([C@H](C)C(=O)Nc2ncc(C(C)C)s2)cc1`, the Potency result is “inactive”. In the case of `CN(c1ncccc1CNc1nc(Nc2ccc3c(c2)CC(=O)N3)ncc1C(F)(F)F)S(C)(=O)=O`, the Potency result is “inactive”.

Turning to `CCc1c(O)cc(O)c(C(=O)c2ccc(OCCN3CCOCC3)c(OC)c2)c1CC(=O)N(CCOC)CCOC`, the Potency result is “inactive”. Take `CCCCC(=O)O[C@]1(C(=O)CO)[C@@H](C)C[C@H]2[C@@H]3CCC4=CC(=O)C=C[C@]4(C)[C@@]3(F)[C@@H](O)C[C@@]21C`: the Potency result is “inactive”. The value for `C[C@]12CCC(=O)C=C1CC[C@H]1[C@@H]3CC[C@](O)(C(=O)CO)[C@@]3(C)C[C@H](O)[C@@]12F` was “inactive”; that for `OCCCNc1cc(-c2ccnc(Nc3cccc(Cl)c3)n2)ccn1` was “inactive”; that for `CCS(=O)(=O)Nc1ccc(Oc2ccc(F)cc2F)c(-c2cn(C)c(=O)c3[nH]ccc23)c1` was “inactive”. As to `Cc1cnc(Nc2ccc(N3CCN(C)CC3)cc2)nc1Nc1cccc(S(=O)(=O)NC(C)(C)C)c1`, the Potency was 20.5 µM (active). On to `CO[C@@H]1[C@@H](O)[C@H](O)[C@@H](n2c3c(Cl)cccc3c3c4c(c5c6cccc(Cl)c6[nH]c5c32)C(=O)NC4=O)O[C@H]1CO`, for which the Potency result is “inactive”. Turning to `CC1(COc2ccc3c(c2)ncn3-c2ccc3cccc(N4CCC(N)CC4)c3n2)COC1`, the Potency is 7.26 µM (active). The value for `CC(C)c1cc(-c2n[nH]c(=O)n2-c2ccc3c(ccn3C)c2)c(O)cc1O` was “inactive”; that for `O=C(CCCCCCC(=O)Nc1ccccc1)NO` was “inactive”. Take `C1=C/COCc2cc(ccc2OCCN2CCCC2)Nc2nccc(n2)-c2cccc(c2)COC/1`: the Potency is 11.5 µM (active).

Regarding `Cc1cc(Nc2cc(CN3CCOCC3)c3nc(C)c(Cc4ccc(Cl)cc4F)n3n2)n[nH]1`, the Potency was 20.5 µM (active). With `Cc1c(C(=O)Nc2ccc(Oc3ccnc4[nH]cc(-c5ccccc5)c34)c(F)c2)c(=O)n(-c2ccc(F)cc2)n1C`, the Potency result was “inactive”. With `CCCC(=O)O[C@]1(C(=O)CO)CC[C@H]2[C@@H]3CCC4=CC(=O)CC[C@]4(C)[C@H]3[C@@H](O)C[C@@]21C`, the Potency result is “inactive”.

With `CC[C@H](CC#N)OC(=O)N[C@@H](C)c1cccc(NC(=O)Nc2ccc(-c3cnco3)c(OC)c2)c1`, the Potency result was “inactive”. The value for `Cc1cc2c(cc1CC(=O)c1sccc1S(=O)(=O)Nc1onc(C)c1Cl)OCO2` was “inactive”; that for `CS(=O)(=O)N1CCC(NC(=O)c2[nH]ncc2NC(=O)c2c(Cl)cccc2Cl)CC1` was “inactive”. The value for `Nc1ccccc1NC(=O)c1ccc(CNc2nccc(-c3cccnc3)n2)cc1` was “inactive”; that for `N#CCC1(n2cc(-c3ncnc4[nH]ccc34)cn2)CN(C2CCN(C(=O)c3ccnc(C(F)(F)F)c3F)CC2)C1` was “inactive”. The value for `Cn1cc(CNCC2CCN(c3ncc(C(=O)NO)cn3)CC2)c2ccccc21` was “inactive”; that for `CN1CCC(c2c(O)cc(O)c3c(=O)cc(-c4ccccc4Cl)oc23)C1CO` (configuration not stated) was “inactive”; that for `O=C(/C=C/C#Cc1cccc(NS(=O)(=O)c2ccccc2)c1)NO` was “inactive”. For the compound `O=C(/C=C/c1ccc2ccc(C(F)(F)F)cc2n1)c1ccncc1`, the Potency was 3.64 µM (active).

For `CCC(=C/[C@H](C)C/C=C/C(C)=C/[C@@H](C)C(=O)[C@@H](C)[C@H](O)[C@@H](C)C/C(C)=C/C(=O)O)/C=C/[C@@H]1OC(=O)C=C[C@@H]1C`, the Potency result was “inactive”. As for `CC[C@@]1(O)C(=O)OCc2c1cc1n(c2=O)Cc2c-1nc1ccccc1c2/C=N/OC(C)(C)C`, the Potency result was “inactive”. For the compound `COCCN1CCN(Cc2ccc(-c3n[nH]c4c3C(=O)c3c(NC(=O)NN5CCOCC5)cccc3-4)cc2)CC1`, the Potency is 20.5 µM (active). On to `O=C1Nc2ccccc2C1(c1ccc(O)cc1)c1ccc(O)cc1`, for which the Potency result was “inactive”. For the compound `CC(C)C[C@H](NC(=O)[C@H](Cc1ccccc1)NC(=O)c1cnccn1)B(O)O`, the Potency entry was “inactive”. The value for `COc1cc(F)ccc1-c1ncnc(Nc2cccc(CS(C)(=N)=O)c2)n1` (configuration not stated) was “inactive”.
